# Assay outcomes from PubChem.
# HP1b chromo inh: inhibitors of HP1-beta chromodomain binding to methylated histone tails | 390,000 tested, 0.56% active | AlphaScreen HP1-beta / biotin-H3K9me3 peptide binding | Potency, µM (series often up to 114 µM), for the others: at the highest dose activity change, negative = inhibition, most hits filed as inhibitors; also: nearly all actives have a fitted effect of over 70% in size
# Target sequence (P83916 whole entry, looked up): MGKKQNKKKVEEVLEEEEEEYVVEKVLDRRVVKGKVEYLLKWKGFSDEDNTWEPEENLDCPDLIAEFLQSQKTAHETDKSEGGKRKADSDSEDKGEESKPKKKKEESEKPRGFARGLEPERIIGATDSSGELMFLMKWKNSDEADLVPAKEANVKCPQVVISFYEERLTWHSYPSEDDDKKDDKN
#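 HP1-beta protein (50 nM final) preincubated 30 min at room temperature with biotinylated H3(1-18)K9me3 peptide (50 nM) in PBS pH 7.4, 0.01% Tween-20, then compound added for 30 min. AlphaScreen streptavidin donor/nickel chelate acceptor beads (10 ug/mL final), 30 min dark, luminescence read.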
# G9a inh: G9a (human) methyltransferase inhibition; Q96KQ7; G9a H3K9 monomethylation, AlphaScreen, 2 h; Potency, µM (top dose mostly 102 µM), without a hit: top-dose activity, negative = inhibition, most hits filed as inhibitors; 350,000 tested, 8.8% active; also: % is scaled to controls: 0 for no effect and ±100 for the full control effect; nearly all actives have a fitted effect of over 75% in size
# Target sequence (Q96KQ7 913-1193 limits assumed): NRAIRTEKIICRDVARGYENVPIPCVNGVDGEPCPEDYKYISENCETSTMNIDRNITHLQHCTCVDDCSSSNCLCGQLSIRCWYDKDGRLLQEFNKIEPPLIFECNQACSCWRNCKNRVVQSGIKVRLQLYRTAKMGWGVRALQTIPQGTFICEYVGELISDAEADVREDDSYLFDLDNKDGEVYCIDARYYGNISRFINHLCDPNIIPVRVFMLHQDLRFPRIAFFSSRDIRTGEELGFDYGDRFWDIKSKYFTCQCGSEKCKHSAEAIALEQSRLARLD
#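 G9a (20 nM) was preincubated 15 min with compound, then reacted 2 h at room temperature with 500 nM biotin-H3K9 peptide and 20 µM SAM. Monomethyl-H3K9 detected by AlphaScreen using anti-H3K9me1 antibody.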
# BAZ2B block: inhibitors of human BAZ2B bromodomain | Potency, µM (series often up to 114 µM), for the others: top-dose activity change, negative = inhibition, usual class: inhibitors | Q9UIF8 | AID 504333 | AlphaScreen BAZ2B-H3K14Ac peptide displacement | 360,000 tested, 4.4% active; also: % is scaled to controls: 0 for no effect and ±100 for the full control effect; nearly all actives have a fitted effect of over 60% in size
#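 AlphaScreen displacement: compounds (up to 110uM) incubated 30 min at room temperature with a preformed 50 nM BAZ2B/50 nM biotinylated H3K14Ac peptide complex in PBS pH 7.4 with Tween-20. Donor and acceptor beads at 10 ug/mL final added, 20 min light-protected before reading.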
# JMJD2A Tudor: blocks the human JMJD2A Tudor domain. O75164. AlphaScreen JMJD2A-Tudor / H3K4me3 peptide binding. Potency, µM (highest dose often 114 µM), for inactives: top-dose activity change, negative = inhibition, most hits filed as inhibitors. 390,000 tested, 4.4% active. AID 504339; also: % is scaled to controls: 0 for no effect and ±100 for the full control effect; nearly all actives have a fitted effect of over 50% in size
# Sfp PPTase inh: blocks B. subtilis Sfp PPTase activity; Potency, µM, for inactives: largest response in the series, negative = inhibition, hits mostly inhibitors; Biochemical Sfp PPTase activity, qHTS; Q9F4F7; 310,000 tested, 3.5% active;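 also: the enzyme is Sfp with the accession as filed and its product quenches rhodamine fluorescence; 0% = enzyme reaction without inhibitor and -100% = no enzyme wells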
#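 Fluorescence-quenching assay: 15 nM Sfp-PPTase preincubated 15 min at room temperature with compound, then 5 uM rhodamine-CoA and 12.5 uM BHQ-2-labelled YbbR peptide added. Fluorescence (ex 525/em 598 nm) read at start and after 30 min; difference gives rate.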
# L3MBTL1 inh: L3MBTL1 (human) inhibition | Q9Y468 | AlphaScreen L3MBTL1–H3K9me1 peptide binding | Potency, µM (top dose mostly 57.1 µM), for inactives: at the highest dose activity, negative = inhibition, actives largely listed as inhibitors | 230,000 tested, 0.66% active | AID 485360; also: % is scaled to controls: 0 for no effect and ±100 for the full control effect; nearly all actives have a fitted effect of over 60% in size
#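 L3MBTL1 (50 nM) pre-complexed 30 min with biotinylated H3(1-15)K9me1 peptide (75 nM), then compounds added for 30 min at room temperature; AlphaScreen streptavidin donor/nickel chelate acceptor beads (10 ug/mL final) read after 30 min dark incubation.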
# The depositor's hits bear a star; ? = inconclusive; . = no result given; [ ] = another dose, or the depositor's remark. Sampled rows, rich in hits. Any-hit rate of the full collection: about 12%. Calls follow the shape of the dose curve; as a rule, active = well fitted curve in the direction sought with a large enough effect; inconclusive = small, poorly fitted or top-dose-only effect, or another doubt; inactive = no such curve, though single readings can be large; an effect the other way counts as inactive or inconclusive. Potency is read from the fitted curve at half-maximal effect.
SMILES,HP1b chromo inh,G9a inh,BAZ2B block,JMJD2A Tudor,Sfp PPTase inh,L3MBTL1 inh
N#C/C(=C\C=C\c1ccccc1[N+](=O)[O-])C(=O)NCc1ccccc1,?,40µM*,?,?,-9%,.
COc1ccc2sc(N(CCCN(C)C)C(=O)c3ccc(S(=O)(=O)N(C)Cc4ccccc4)cc3)nc2c1,?,45µM*,?,50µM*,.,-11%
CCc1ccc(C(=O)c2c(N)c(-c3nc(-c4ccc5c(c4)OCO5)cs3)c3ccccn23)cc1,14%,7%[59 µM],4%,-14%,.,.
COCCCn1[nH]c2c3c(ccc2c1=O)C(=O)c1ccccc1C3=O,-18%,7.1µM*,?,-32%,-18%,.
c1ccc(-c2nc3ccccc3nc2N2CCOCC2)cc1,156%,68%[59 µM],62%,136%,4%,24%
COc1ccccc1/C=C1/C(=O)ON=C1C,7%,-34%[12.7 µM],-19%,-21%,-28%,.
C#CCOCCOCCOCCNc1nc(N2CCN(C(=O)[C@H](CCC(=O)O)n3cc(C(N)CC(C)C)nn3)CC2)nc(N2CCN(C(=O)[C@H](Cc3ccc(O)cc3)n3cc(C(N)CC(C)C)nn3)CC2)n1 (stereo partly drawn),23%,?,79µM*,79µM*,-13%,-2%
Cc1cccc(N2C(=O)C(CC(=O)Nc3cccc(F)c3)N(Cc3cccs3)C2=O)c1 (stereo not drawn),50%,-16%[59 µM],-14%,-5%,.,.
ClC(Cl)(c1nnnn1-c1ccccc1)c1nnnn1-c1ccccc1,?,0.56µM*,56µM*,20µM*,2.8µM*,9%
CN1CCN(CCC(=O)Nc2cccc(Br)c2)CC1,20%,56µM*,-30%,-9%,18%,.
Cc1ccc(/C([O-])=C(/C(=S)NCc2ccco2)[n+]2ccccc2)cc1,.,2.5µM*,-33%,.,?,.
Cc1ccc(CNc2ccc(N3CCOCC3)c(Cl)c2)cc1,?,.,40µM*,?,-17%,-28%
COc1ccc(/C=C(\NC(=O)c2ccc(OC)cc2)C(=O)N2CCCCC2)cc1,23%,10%,-17%,-9%,20%,0%
O=C(CSc1ccc(-c2ccco2)nn1)NCCc1ccccc1,51%,35µM*,-6%,-16%,32µM*,.
CCCCOCc1cc(CN2CCN(c3cccc(Cl)c3)CC2)c(O)c2ncccc12,59%,-2%[59 µM],5.6µM*,4µM*,.,.
COc1ccc(-n2ncc3c2ncn2nc(-c4ccc(Cl)cc4Cl)nc32)cc1,42%,1%[59 µM],6%,18%,.,.
O=C1N=C(N2C=CC(=C3C=CNC=C3)C=C2)/C(=C/N=NC(=O)c2ccccc2O)S1,45µM*,71µM*,50µM*,?,-16%,.
Cc1ccc(CCNC(=O)Cn2ncc3c(=O)oc4ccccc4c32)cc1,17%,-31%[59 µM],-35%,-13%,.,.
CC(=O)C1=C(C)OC(N)=C(C#N)C1c1cccc([N+](=O)[O-])c1 (stereo not drawn),7%,45µM*,-34%,-14%[11.4 µM],7%,10%
O=[N+]([O-])c1cccc(S(=O)(=O)N2CCN(c3nc(-c4ccccc4)nc4ccccc34)CC2)c1,2%,.,.,-15%,.,.
CCOc1ccc(CCNC(=O)Cn2nc(-c3ccc(C)cc3)ccc2=O)cc1OCC,4%,1%[59 µM],-10%,-26%,.,.
Cc1cccc(C)c1NC(=O)c1ccc(-c2ccc(Cl)cc2Cl)o1,41%,-29%,-6%,-19%,-12%,.
Cn1ccnc1-c1nc2ccccc2[nH]c1=O,20%,2.5µM*,18µM*,35µM*,9%,?
Cn1c(-[n+]2c(-c3ccccc3)cc(-c3ccccc3)cc2-c2ccccc2)nc2c([N+](=O)[O-])cccc21,10%,10µM*,-29%,-29%,-13%,-1%
CC(C)CCNC(=O)NC(=O)COC(=O)/C=C/c1cc(Br)ccc1F,-9%,-10%,16%,14µM*,14%,.
SMILES,HP1b chromo inh,G9a inh,BAZ2B block,JMJD2A Tudor,Sfp PPTase inh,L3MBTL1 inh
O=C(NNS(=O)(=O)c1ccccc1[N+](=O)[O-])c1cccc(Br)c1,21%,-5%,-20%,11µM*,-12%,-1%
CCc1ccc(N=C2NC(=O)/C(=C/c3cc(Br)c(OCC(=O)O)c(OC)c3)S2)cc1,?,50µM*,50µM*,50µM*,2%,?
COc1cc(/C=C2/CCC/C(=C\c3cc(O)c(OC)c(Cl)c3)C2=O)cc(Cl)c1O,-15%,35µM*,?,?,-3%,-20%
Cc1ccc(S(=O)(=O)N2CCN(c3nc(-c4cncs4)nc4ccccc34)CC2)cc1,40%,.,.,3%,.,.
O=S(=O)(Nc1cccc2cccnc12)c1ccc(Br)cc1,.,.,.,16%,0%,.
Cn1c(=O)c(N)c2c3c(c(Br)ccc31)C(=O)c1ccccc1-2,12%[57 µM],4.5µM*,-33%,-34%,1%,-27%
CCN(C(=O)CSc1nc2ccccc2n1Cc1ccc(F)cc1Cl)c1ccccc1,28%,-8%[12.7 µM],-33%,-7%,.,.
O=C(NC1CCCCC1)/C(=N\O)c1ccccn1,-1%,50µM*,-31%,?,-8%,-2%
Cc1[nH]n(-c2ccccc2)c(=O)c1C(C[N+](=O)[O-])c1ccc(Br)cc1 (stereo not drawn),-10%,40µM*,?,?,-24%,.
COc1ccc2c(c1)c1c(c(=O)n(-c3ccccc3C)c(=O)n1CC(=O)N1CCCC1)n2C,35%,-35%[59 µM],-6%,3%,.,.
CCOC(=O)c1cc(OC(=O)c2ccccc2F)n(-c2ccccc2)n1,46%,23%[59 µM],2%,-20%,.,.
COc1cc(C2C(C(C)=O)=C(O)C(=O)N2c2ccc(Br)cn2)ccc1O (stereo not drawn),-1%,2%[0.0925 µM],?,89µM*,-7%,5%
COc1ccc(C(c2nnnn2C2CCCC2)N2CCN(C(=O)c3ccco3)CC2)cc1OC (stereo not drawn),29%[57 µM],?,?,?,2%,.
O=C(O)CCC(=O)N1N=C(c2cccs2)CC1c1cn(-c2ccccc2)nc1-c1ccccc1 (stereo not drawn),30%,14%,?,-25%,-5%,.
CCOc1ccc(NC(=O)c2ccccn2)cc1,18%,-4%[59 µM],8%,16µM*,10%,-5%
CCOCCCn1c(=S)[nH]c2cc(C(=O)N3CCC(C(N)=O)(N4CCCCC4)CC3)ccc2c1=O,47%,?,2%,22µM*,-10%,.
CCOc1ccc(S(=O)(=O)NCC(c2ccc(N(C)C)cc2)N2CCc3ccccc32)cc1 (stereo not drawn),?,?,6.3µM*,13µM*,.,.
c1ccc(-c2cn(C[C@H]3CC[C@H](Cn4cc(-c5ccccn5)nn4)O3)nn2)nc1,-2%,.,0.79µM*,0.89µM*,-14%,0.28µM*
CCC(CO)Oc1cc(NCc2cc(C)cc(C)c2)c2ncn(C(C)C)c2c1 (stereo not drawn),-14%,.,.,?,.,-30%
O=C(O)[C@@H](O)[C@@H](O)[C@@H](O[C@H]1O[C@@H](CO)[C@@H](O)[C@@H](O)[C@@H]1O)[C@@H](O)CO,.,21%[21.5 µM],.,.,24%,.
Cc1cc(O)ccc1NC(=S)NC(=O)c1cncc(Br)c1,8%,?,5%,-9%,56µM*,8%
CCOc1cccc(C(=O)NC(=S)Nc2ccccc2)c1,?,?,?,?,-27%,-7%
